# Bioassay records deposited in PubChem by National Center for Advancing Translational Sciences (NCATS).
# GLP1R ag: agonists of human GLP-1 receptor; P43220; HEK293 GLP-1R CRE-luciferase, luminescence, 4-6 h; cells express a hypersensitive GLP-1R form; Potency, µM (titrated, usually from 45.6 µM), for the others: top-dose activation, usual class: activators; 380,000 tested, 0.007% active; also: potency is read from the fitted curve at half-maximal effect; % of control where 0% means no effect
# Target sequence (P43220 whole entry, looked up): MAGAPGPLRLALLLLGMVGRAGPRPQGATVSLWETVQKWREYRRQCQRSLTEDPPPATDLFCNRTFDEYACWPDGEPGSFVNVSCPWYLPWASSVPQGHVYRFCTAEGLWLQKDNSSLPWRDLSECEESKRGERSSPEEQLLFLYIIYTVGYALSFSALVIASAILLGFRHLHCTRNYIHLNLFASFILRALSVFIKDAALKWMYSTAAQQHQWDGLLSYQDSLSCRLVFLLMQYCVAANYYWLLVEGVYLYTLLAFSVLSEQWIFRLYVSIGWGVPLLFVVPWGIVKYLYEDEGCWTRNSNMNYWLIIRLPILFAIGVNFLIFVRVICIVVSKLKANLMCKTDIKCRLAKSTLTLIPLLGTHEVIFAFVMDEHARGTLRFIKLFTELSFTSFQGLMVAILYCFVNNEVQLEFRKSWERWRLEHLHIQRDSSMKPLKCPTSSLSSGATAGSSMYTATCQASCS
# GLP-1R inv ag: acts as inverse agonist at human GLP-1 receptor; P43220; HEK293 GLP-1R CRE-luciferase, luminescence, 24 h; GLP-1R form is constitutively active; Potency, µM (titrated, usually from 38.3 µM), for inactives: top-dose activity change, negative = inhibition, usual class: inhibitors; 410,000 tested, 1.6% active; AID 624417; also: potency is read from the fitted curve at half-maximal effect; % is scaled to controls: 0 for no effect and ±100 for the full control effect; nearly all actives have a fitted effect of over 55% in size
#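 Seeding at 200 cells/uL, 12 h culture, 24 hr compound treatment, then luciferase reagent and a luminescence read; cells are HEK293 stably expressing a constitutively active GLP-1R plus cAMP-responsive luciferase.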
# GLP1R cytotox: cytotoxicity in counter-screen for GLP-1R inverse agonists | HEK293 cAMP-luciferase reporter cells, luminescence, 24 h | Potency, µM (top dose mostly 38.3 µM), without a hit: top-dose activity change, negative = inhibition, usual class: inhibitors | 410,000 tested, 0.13% active | AID 624418;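 also: loss of luciferase light is scored as toxicity; potency is read from the fitted curve at half-maximal effect; % is scaled to controls: 0 for no effect and ±100 for the full control effect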
#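 Seeding density was 200 cells/uL; after overnight-length (12 h) culture, 23 nL compounds went on for 24 h at 37 °C. Readout used a luciferase detection reagent, luminescence taken after 12 min at room temperature.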
# ClpP mod: qHTS Assay for Activators of ClpP; ATP-dependent Clp protease proteolytic subunit (Bacillus subtilis (strain 168)), P80244; purified B. subtilis ClpP, FRET peptide cleavage, 20 min; Potency, µM (titrated, usually from 57.5 µM), for inactives: at the top dose activity change, negative = active; 340,000 tested, 1.9% active; active = well fitted falling curve with a large enough effect; inconclusive = small, poorly fitted or top-dose-only effect; inactive = no such curve, though single readings can be large or run the other way; also: potency is read from the fitted curve at half-maximal effect; the source files actives as falling curves though it sought activators and does not explain the sign; nearly all actives have a fitted effect of over 65% in size
# Target sequence (P80244 whole entry, looked up): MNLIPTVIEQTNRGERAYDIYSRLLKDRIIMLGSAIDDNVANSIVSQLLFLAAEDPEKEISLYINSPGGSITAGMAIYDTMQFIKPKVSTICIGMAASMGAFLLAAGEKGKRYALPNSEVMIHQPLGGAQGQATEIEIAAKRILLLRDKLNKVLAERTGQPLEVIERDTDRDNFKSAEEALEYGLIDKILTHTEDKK
#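 Buffer: 100 mM Tris/HCl pH8, 100 mM KCl, 0.05% low protease BSA, 2.5% glycerol, 0.01% Tween-20. ClpP 10 microg/mL final; 20 min RT; delta FRET normalized to ADEP and DMSO controls.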
# p53 reactivation: re-activators of mutant p53; H1299 p53-A138V BP100-luciferase reporter, luminescence, 24 h; Potency, µM (doses to about 92.2 µM), for inactives: top-dose activity change, positive = activation, most hits filed as activators; 320,000 tested, 0.063% active; AID 504706; also: potency is read from the fitted curve at half-maximal effect; % of control where 0% means no effect; nearly all actives have a fitted effect of over 45% in size
#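 H1299 (p53-null), stable ts p53-A138V + BP100-Luc; 1000 cells/well, Opti-MEM/10% FBS; cpd 4 pt, 1:5; 24 h, 37 deg C, 5% CO2; detection reagent 10 min RT; luminescence.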
# LDHA block: blocks human lactate dehydrogenase A | purified LDHA, NADH/diaphorase-resazurin fluorescence; active compounds read low | AID 1347041 | activity change, % (values are at about 110 or 230 µM) | P00338 | 480,000 tested, 0.15% active; in the data active = activity change below about -30%; inconclusive = mostly about -25% to -30%;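 also: plate controls were DMSO wells for no effect and wells without enzyme for full effect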
#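 Resorufin fluorescence (ex540/em590), read at 0 and 20 min after diaphorase/resazurin addition, reports the NADH left after a 5 min room-temperature reaction of 2 nM human LDH5 with 0.06 mM NADH and 0.2 mM pyruvate.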
# Active calls of the source: *; ? = inconclusive; · = no result shown; [ ] = dose if it differs, or a comment. In the library only some 2.9% were active in any assay of this set; here they are far more common. Unless noted, calls follow the shape of the dose curve; as a rule, active = well fitted curve in the direction sought with a large enough effect; inconclusive = small, poorly fitted or top-dose-only effect, or another doubt; inactive = no such curve, though single readings can be large; an effect the other way counts as inactive or inconclusive.
SMILES,GLP1R ag,GLP-1R inv ag,GLP1R cytotox,ClpP mod,p53 reactivation,LDHA block
CCN1CCN(CCOc2cccc(Cl)c2Cl)CC1,0%,?,9%,-1%,-4%,-36*
O=C(COc1ccccc1)Nc1ccc(S(=O)(=O)N2CCOCC2)cc1,19%,5%,19%,-3%,6%,-6
CCc1nn2c(N)c(/C=C3\C=Nc4ccccc43)c(=O)nc2s1,3%,2%,?,1%,3%,-9
COc1cccc(NCc2cc(=O)oc3cc(C)c(C(C)C)cc23)c1,17%,11µM*,-18%,-3%,5%,3
CCSc1nc2c(c(=O)[nH]1)C(c1ccc(C)cc1)C1=C(CCCC1=O)N2 (centres undefined),5%,23%,-27%,·,4%,-6
FC(F)(F)C(F)(F)c1nc2nc(Cl)c(Cl)nc2[nH]1,-3%,?,4%,4%,·,-11
COc1cc2c[n+](C)c3c4ccccc4ccc3c2cc1OC,10%,19%,93%,8.9µM*,·,-8
O=C(Nc1cccc(Cl)c1)Nc1cccc(Cl)c1,6%,?,15%,-3%,?,1
CCOc1cc(CNC2CCCC2)ccc1OCc1ccccc1Cl,-3%,?,?,2%,0%,-1
Cc1ccc(CNc2ccc([N+](=O)[O-])cc2C(N)=O)cc1,?,45%,-8%,2%,?,0
CCc1ccc(NC(=O)CC2C(=O)OCCN2CC)cc1 (centres undefined),3%,3%,7%,2%,·,-1
CCCCc1nn2c(C)c(-c3ccc(OCC)cc3)nc2s1,·,10µM*,-12%,0%,·,0
Cc1ccc(NC(=O)Cn2c(=O)n(Cc3ccco3)c(=O)c3oc4ccccc4c32)cc1C,·,-1%,-7%,-1%,·,2
COCCn1cnnc1SCc1csc(-c2cc(Br)ccc2OC)n1,·,·,·,·,·,7
CCCCNc1ccccc1C(=O)OCC(=O)Nc1ccc(S(N)(=O)=O)cc1,-1%,-25%,-25%,28µM*,1%,-1
O=C(Oc1ccccc1)c1cccc(C(=O)Oc2ccccc2)c1,5%[96 µM],·,·,·,·,·
CC1(C)Cc2c(C#N)c(NCC3CCCO3)nc(-c3ccco3)c2CO1 (centres undefined),23%,?,182%,11µM*,-2%,4
Cc1cc(C)cc(NC(=O)c2oc3ccccc3c2COc2ccccc2)c1,-18%,?,74%,25µM*,9%,-1
Cc1cc(C)n(C(=O)c2nn(C)c(C)c2[N+](=O)[O-])n1,-14%,8%,-7%,-4%,-1%,-15
CCNC(=O)CSc1nc(-c2ccccc2)c(-c2ccccc2)o1,·,·,·,·,·,0
CC(NCC(=O)Nc1ccccc1C(=O)NC1CC1)c1cccs1 (centres undefined),18%,13%,-8%,·,-4%,-5
Cc1cc(Nc2cccc(Cl)c2)nc2ccc(NC(=O)Cc3cccc(C(F)(F)F)c3)cc12,-10%,4µM*,?,4%,·,-6
CC(C)n1nc(C(=O)Oc2ccc(Cl)cc2)c2ccccc2c1=O,-16%,-17%,7%,18µM*,18%,-3
CCOC(=O)N1CCN(C(=O)C2COc3ccccc3O2)CC1 (centres undefined),-2%,4%,0%,-1%,0%,-5
O=C(Nc1ccc(Oc2ccccc2)nc1)C1CCCCN1Cc1cccc(OCCO)c1 (centres undefined),5%,-16%,-6%,-2%,-6%,-3
SMILES,GLP1R ag,GLP-1R inv ag,GLP1R cytotox,ClpP mod,p53 reactivation,LDHA block
Cc1ccnc(NS(=O)(=O)c2ccc(Oc3ccccc3)cc2)c1,5%,0%,-4%,28µM*,-3%,0
O=[N+]([O-])c1ccc(C(O)C[n+]2ccccc2)cc1 (centres undefined),3%,-8%,0%,-2%,·,-30*
COC(=O)c1c(NC(=O)c2c(-c3ccccc3Cl)noc2C)sc2c1CCC2,4%,?,67%,32µM*,0%,-4
COC(=O)c1[nH]c2cccc(OC)c2c1NC(=O)CN(C)CC1OCCO1,2%,-5%,-7%,32µM*,-12%,-3
COc1ccccc1P(=O)(c1ccccc1)c1ccc([N+](=O)[O-])cc1 (centres undefined),21%,31%,10%,·,-5%,-4
O=C(N=Nc1c(O)[nH]c2ccccc12)c1cc(-c2cccs2)[nH]n1,10%,17%,-18%,·,4%,-39*
Cc1ncc(CO)c(/C=N/NC(=O)c2ccoc2C)c1O,7%,-15%,88%,25µM*,30%,5
CCN(CC)c1cc(C)c2cc(NC(=O)/C=C/c3cc(OC)c(OC)c(OC)c3)ccc2n1,·,11µM*,?,-4%,·,13
CCOc1ccc2[nH]c(=O)c(CN(Cc3cccnc3)C(=O)Nc3ccccc3OC)cc2c1,6%,9%,0%,?,-5%,-7
Cc1ccc(NS(=O)(=O)c2ccc(NC(=O)CN(c3cc([N+](=O)[O-])ccc3C)S(C)(=O)=O)cc2)c(C)c1,-8%,2.2µM*,?,0%,1%,-6
CCOC(=O)c1c(-c2ccc(-c3ccccc3)cc2)csc1NC(=O)c1cccc(N2C(=O)CCC2=O)c1,1%,13%,-10%,16µM*,-8%,0
Cc1ccc(C2CC2/C(=N/O)c2ccc(F)cc2)cc1 (centres undefined),20%,10µM*,-2%,·,6%,-2
Cc1ccc2c(c1)C1CN(C)CCC1N2C(=S)NC(=O)c1ccc(Br)cc1 (centres undefined),0%,11µM*,?,-2%,11%,-15
Cc1ccc(Nc2c(-c3ccco3)nc3ccccn23)cc1,22%,?,12%,25µM*,?,-3
COc1ccc2[nH]c3c(NCCC4=CCCCC4)ncnc3c2c1,7%,5µM*,?,·,18%,5
COc1ccc2oc(C(=O)OCC(=O)NC3CC3)c(C)c2c1,-1%,16%,2%,3%,29%,-1
Oc1ccc(CCc2ccccc2F)c2cccnc12,·,·,·,·,·,2
Cc1cccc(NC(=S)N/N=C/c2cccc(O)c2)c1C,4%,7.9µM*,?,-5%,2%,-2
